# Assay results from the supplement of paper PMC10681739.
# Molecular target: T1, ETS1 (UniProt P14921)
# T1 sequence: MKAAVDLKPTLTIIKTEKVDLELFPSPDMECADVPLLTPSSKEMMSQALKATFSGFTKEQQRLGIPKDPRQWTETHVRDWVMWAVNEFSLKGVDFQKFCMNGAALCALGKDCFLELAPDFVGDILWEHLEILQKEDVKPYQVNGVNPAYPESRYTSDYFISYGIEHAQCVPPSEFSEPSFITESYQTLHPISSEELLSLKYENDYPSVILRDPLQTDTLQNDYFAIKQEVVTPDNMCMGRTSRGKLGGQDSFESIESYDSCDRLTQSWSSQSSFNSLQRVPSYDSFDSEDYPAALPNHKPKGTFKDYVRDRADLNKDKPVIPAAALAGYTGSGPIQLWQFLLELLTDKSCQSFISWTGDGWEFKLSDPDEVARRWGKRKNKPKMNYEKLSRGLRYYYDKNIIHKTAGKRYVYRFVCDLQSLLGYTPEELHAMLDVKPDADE
# Assay: TF binding intensity (PBM fluorescence), negative control probe (arbitrary fluorescence units); higher = stronger binding
# Experimental: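 gcPBM negative-control 36-bp genomic probes lacking TF binding sites. Each was incubated with recombinant human ETS1 or RUNX1 alone and detected by antibody fluorescence. Values are medians over replicate spots (4 spots for the ETS1-RUNX1 arrays, 3 for the ETS1-ETS1 array). The probes sit in constant array flanks that are not printed.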
row,Sequence,TF binding intensity
1,CTACACATTTTAAAGAAAGAGACCACAGTTCTTTAT (protein concentration 10 nM),122
2,GCTCGCCTACCCACTGATTGCCAGTGTCCTGGGTGA (protein concentration 10 nM),107
3,CATTAGTAAACCCTTACCACACCCAAACAACAAAAG (protein concentration 1 nM),541
4,ACCTCCCACTTGGCTCCCAGGTGGGTGCAGTGAGGC (protein concentration 10 nM),155
5,CTGGGGTGGCGCCAGCCTTATTATGACTAACCATGA (protein concentration 10 nM),105
6,GCTATCTATTTTAATTAGCTAAGATTGCTATTAATA (protein concentration 10 nM),106
